# The campaign covered roughly 2,100 compounds. About 590 (28%) were called active. Another 42% or so got no clear call; they are omitted. Calls come from the whole dose curve; as a rule, active = well fitted inhibition curve with a large enough effect; inconclusive = small, poorly fitted or top-dose-only effect; inactive = flat fitted curve, though single readings scatter. Some of the results follow.
# Target: DNA dC->dU-editing enzyme APOBEC-3F (Homo sapiens) (UniProt Q8IUX4)
# Assay: qHTS for inhibitors of Vif-A3F interactions: Cherry picks; note: nearly all actives have a fitted effect of over 70% in size;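 for max response: % of control where 0% means no effect; active compounds raise eYFP fluorescence by blocking Vif-driven A3F loss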
# Conditions: HeLa A3F-eYFP + Vif (tagged APOBEC3F with the HIV-1 protein that degrades it), eYFP fluorescence, 24 h
# How it was run: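 HeLa cells stably expressing A3F-eYFP plus Vif, cultured overnight, then exposed to compounds at several concentrations for 24 h at 37 deg C. Reduced Vif-driven degradation read as rising eYFP fluorescence (488 nm ex/500-530 nm em) by laser-scanning cytometry; MG132 as positive control.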
# Potency is the fitted concentration of half-maximal effect.
# Chain of DNA dC->dU-editing enzyme APOBEC-3F (Homo sapiens) (Q8IUX4 whole entry, looked up): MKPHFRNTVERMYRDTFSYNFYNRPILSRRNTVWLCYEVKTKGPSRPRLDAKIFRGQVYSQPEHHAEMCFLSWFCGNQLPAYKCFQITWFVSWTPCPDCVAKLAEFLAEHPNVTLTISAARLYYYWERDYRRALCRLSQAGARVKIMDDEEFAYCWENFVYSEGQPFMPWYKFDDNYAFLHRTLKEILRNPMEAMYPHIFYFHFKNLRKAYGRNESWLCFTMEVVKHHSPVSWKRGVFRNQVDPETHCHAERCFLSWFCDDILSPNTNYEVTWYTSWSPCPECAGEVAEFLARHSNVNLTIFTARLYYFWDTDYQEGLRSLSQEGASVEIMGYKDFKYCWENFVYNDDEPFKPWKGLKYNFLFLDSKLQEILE
Compound,max response,Potency
COc1ccc(-c2cnc3c(NC=O)cc(-c4cc(OC)c(OC)c(OC)c4)cn23)cc1OC,–,15.8 µM (active)
COc1ccc(C(C)(O)c2nc(-c3ccccc3OC)cs2)cc1 (stereo unspecified),-27.4% (inactive),–
CCOc1cc(/C=C2\CCC/C(=C\c3cc(Cl)c(O)c(OCC)c3)C2=O)cc(Cl)c1O,–,7.04 µM (active)
COc1ccc(C2=CC(c3ccc(N(C)C)cc3)n3nnnc3N2)cc1 (stereo unspecified),-6.88% (inactive),–
O=C(Nc1ccc([N+](=O)[O-])cc1)C(Cc1ccccc1)N1C(=O)c2cccc3cccc(c23)C1=O (stereo unspecified),–,12.5 µM (active)
COCc1cc(C)nc(SCC(=O)Nc2ccc3[nH]c(=O)[nH]c3c2)c1C#N,0.302% (inactive),–
CCOc1ccccc1C1CC(c2cccs2)=NN1S(C)(=O)=O (stereo unspecified),-22.3% (inactive),–
CC(C)c1cccc(-c2ccc3c(c2)S(=O)(=O)c2cccc(C(=O)NCc4ccccc4)c2C3=O)c1,-28.2% (inactive),–
CC1(C)Cc2c(sc3ncnc(NNC(=S)NCc4ccccc4)c23)CO1,-20.8% (inactive),–
Cc1ccccc1-n1c(/C=C/c2c(C)n(C)c3ccccc23)nc2ccccc2c1=O,–,8.2 µM (active)
CC(C)c1ccc(NC(=O)Nc2cnccn2)cc1,-23.5% (inactive),–
Cn1nnnc1SCc1nc2scc(-c3ccc(Cl)cc3)c2c(=O)[nH]1,-13.9% (inactive),–
CCCCn1c(N)c(N(CC(C)C)C(=O)Cc2ccc(S(=O)(=O)N3CCOCC3)s2)c(=O)[nH]c1=O,–,23.1 µM (active)
Cc1ccc2[nH]c(C(=O)NN=C3CCCCC3)c(-c3ccccc3)c2c1,0.516% (inactive),–
COc1cc(/C=C2/CCC/C(=C\c3cc(O)c(OC)c(Cl)c3)C2=O)cc(Cl)c1O,–,8.2 µM (active)
O=C(NC(=S)Nc1ccc(-c2ccccc2)cc1)c1ccccc1,1.35% (inactive),–
N#C/C(=C/c1ccc(N2CCCCC2)o1)c1cccc(F)c1,–,5.17 µM (active)
COc1ccccc1-c1cc(NC=O)c2ncc(-c3ccc(S(C)(=O)=O)cc3)n2c1,–,7.04 µM (active)
Nc1c(C(=O)N/N=C/c2cccnc2)oc2nc(-c3ccccc3)cc(-c3ccco3)c12,–,13 µM (active)

Compound,max response,Potency
Cc1c(NC(=O)c2csc3c2CCCC3)c(=O)n(-c2ccccc2)n1C,0.352% (inactive),–
COc1cc2c3nnc(-c4ccc(F)cc4)c-3cn(Cc3ccc(C)cc3)c2cc1OC,–,9.94 µM (active)
C=CCOC(=O)C1=C(C)Nc2nnnn2C1c1cccs1 (stereo unspecified),-1.29% (inactive),–
CN1CCN(c2nc3ccccc3nc2NS(=O)(=O)c2ccc(Br)cc2)CC1,-2.09% (inactive),–
CS(=O)(=O)N1N=C(c2ccccc2)CC1c1ccc2c(c1)OCO2 (stereo unspecified),–,14 µM (active)
O=C1c2ccccc2C(=O)c2c(/C=C/N3CCCCC3)ccnc21,–,20.6 µM (active)
CC(C)(C)C(=O)/C(=C/c1ccc(Cl)cc1)n1cncn1,-2.57% (inactive),–
Nc1c(C(=O)N/N=C/c2ccc(F)cc2)oc2nc(-c3ccccc3)cc(-c3ccco3)c12,–,7.9 µM (active)
S=C(Nc1ccccc1)N1CCn2c1nc1ccccc12,-7.52% (inactive),–
Cc1nonc1NC(=O)CSc1nc2c(C)cccc2cc1C#N,–,18.4 µM (active)
CCOCCCNC(=O)/C(C#N)=C/c1ccc([N+](=O)[O-])o1,–,16.4 µM (active)
COc1ccc(-c2csc(NC(=S)NC(=O)/C=C/c3ccco3)n2)cc1Br,–,7.04 µM (active)
Cc1ccc(C)c(NC(=O)N2CC=C(c3c[nH]c4ccccc34)CC2)c1,-19.7% (inactive),–
CN1C(=O)N(C)c2ccc(C=O)c3cccc1c23,-1.54% (inactive),–
CCCCN1C(=O)/C(=C2/Sc3ccccc3N2C)S/C1=N\c1ncn[nH]1,–,18.4 µM (active)
COc1ccc(/C=C2\Oc3cc(OC(=O)N4CCOCC4)ccc3C2=O)c(OC)c1,-13.8% (inactive),–
Cn1c(N)c(-c2ccccc2)c2ccc([N+](=O)[O-])cc2c1=O,–,4.98 µM (active)
CCCC(=O)NC1=C(Cl)C(=O)c2ccccc2C1=O,5.27% (inactive),–
COc1cccc(C2=CC(c3cccs3)n3nnnc3N2)c1 (stereo unspecified),–,6.27 µM (active)

Compound,max response,Potency
Nc1c(C(=O)Nc2nc3ccccc3s2)sc2nc(-c3cccs3)ccc12,–,20.6 µM (active)
OCCCn1c(C2CCCN2c2nc(-c3ccc(Cl)cc3)cs2)nc2cc(Cl)c(Cl)cc21 (stereo unspecified),-3.45% (inactive),–
CCN(CC)c1ccc(/C=C(/C#N)c2nc3ccccc3[nH]2)c(OC(C)C)c1,–,2.06 µM (active)
CCN(CC)CCCNc1ccc2ncn3c4ccc(O)cc4c(=O)c1c23,–,8.2 µM (active)
O=C(NCc1ccco1)C1Cc2c(-c3cccc(F)c3)ccnc2O1 (stereo unspecified),-27.2% (inactive),–
CC(=O)c1cccc(NC(=O)C2CCCN(S(=O)(=O)c3cccc4nonc34)C2)c1 (stereo unspecified),-0.245% (inactive),–
Cc1ccc2nc3c(cc(S(=O)(=O)c4ccccc4)c(=N)n3Cc3ccco3)c(=O)n2c1,-15.4% (inactive),–
Cc1ccc(/C(C#N)=C\c2ccc(N3CCOCC3)o2)cc1,–,12.5 µM (active)
N#C/C(=C\c1ccc(-c2ccc(F)cc2F)o1)c1nc2ccccc2[nH]1,–,20.6 µM (active)
Cc1c2ccccc2nc2c(F)c(NC(C)C)c(F)c(F)c12,–,6.51 µM (active)
COc1ccccc1C(=O)NC(=S)Nc1ccc(NC(=O)c2ccco2)cc1,-12.8% (inactive),–
CCN1CCc2nc3sc(C(=O)c4ccccc4)c(N)c3cc2C1,–,16.4 µM (active)
Cc1ccc(C)c(NC(=O)Cn2cc(S(=O)(=O)Cc3cccc(Cl)c3)c3ccccc32)c1,–,8.2 µM (active)
CC1Sc2ccc(C(=O)NCc3ccccn3)cc2NC1=O (stereo unspecified),-4.69% (inactive),–
Cc1ccc(Cl)cc1NC(=O)Nc1cn(CC(C)C)c(=O)c2ccccc12,-13.3% (inactive),–
N#C/C(=C/c1ccc2c(c1)OCO2)C(=O)Nc1ccc(O)cc1,-28.5% (inactive),–
CCOC(=O)c1cc(-c2ccccc2C)n(CC2CC(c3ccc(OC)cc3)=NO2)n1 (stereo unspecified),6% (inactive),–
COc1cc(/C=C2\SC(=S)N(NC(=O)c3ccccc3O)C2=O)ccc1O,-22.7% (inactive),–
